PMC9911399, “Two distinct binding modes provide the RNA-binding protein RbFox with extraordinary sequence specificity”
Residue numbers refer to the chain shown, from its start. Whole data set: some 16,000 sequences, median “ka relative to ugcaugu” near 0.0091, cut for the highest 2% near 0.032. For the sample, the highest values were picked, then their nearest neighbours and some sequences at random.

T1: RBFOX1 RRM (Homo sapiens, UniProt Q9NWB1 109-208)
T1 sequence: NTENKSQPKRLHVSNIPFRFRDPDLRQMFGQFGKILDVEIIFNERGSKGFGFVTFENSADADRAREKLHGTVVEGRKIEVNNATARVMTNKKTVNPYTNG

B1: GGGGGCC (DNA:RNA)
RNA: GGGAGACCGGAAUUCAGAUUGUCCGGGGGCCUUAAAUCCCGUCGUAGCCACCA
DNA 1: CAATCTGAATTCCGGTCTCCC
DNA 2: TGGTGGCTACGACGGGATT
B2: GGGCCUG (DNA:RNA)
RNA: B1 RNA with G28C, G29C, C30U, C31G
DNA 1: CAATCTGAATTCCGGTCTCCC
DNA 2: TGGTGGCTACGACGGGATT
B3: CGGGCCG (DNA:RNA)
RNA: B1 RNA with G25C, G29C, C31G
DNA 1: CAATCTGAATTCCGGTCTCCC
DNA 2: TGGTGGCTACGACGGGATT
B4: CGGCCUG (DNA:RNA)
RNA: B1 RNA with G25C, G28C, G29C, C30U, C31G
DNA 1: CAATCTGAATTCCGGTCTCCC
DNA 2: TGGTGGCTACGACGGGATT
B5: GGGCCGU (DNA:RNA)
RNA: B1 RNA with G28C, G29C, C30G, C31U
DNA 1: CAATCTGAATTCCGGTCTCCC
DNA 2: TGGTGGCTACGACGGGATT
B6: GGGCCCU (DNA:RNA)
RNA: B1 RNA with G28C, G29C, C31U
DNA 1: CAATCTGAATTCCGGTCTCCC
DNA 2: TGGTGGCTACGACGGGATT
B7: GGGGCCC (DNA:RNA)
RNA: B1 RNA with G29C
DNA 1: CAATCTGAATTCCGGTCTCCC
DNA 2: TGGTGGCTACGACGGGATT
B8: GGGGCCG (DNA:RNA)
RNA: B1 RNA with G29C, C31G
DNA 1: CAATCTGAATTCCGGTCTCCC
DNA 2: TGGTGGCTACGACGGGATT
B9: CGGGCCC (DNA:RNA)
RNA: B1 RNA with G25C, G29C
DNA 1: CAATCTGAATTCCGGTCTCCC
DNA 2: TGGTGGCTACGACGGGATT
B10: CACCUAU (DNA:RNA)
RNA: GGGAGACCGGAAUUCAGAUUGUCCCACCUAUUUAAAUCCCGUCGUAGCCACCA
DNA 1: CAATCTGAATTCCGGTCTCCC
DNA 2: TGGTGGCTACGACGGGATT
B11: AAGUACA (DNA:RNA)
RNA: B1 RNA with G25A, G26A, G28U, G29A, C31A
DNA 1: CAATCTGAATTCCGGTCTCCC
DNA 2: TGGTGGCTACGACGGGATT
B12: UGCGGAA (DNA:RNA)
RNA: B1 RNA with G25U, G27C, C30A, C31A
DNA 1: CAATCTGAATTCCGGTCTCCC
DNA 2: TGGTGGCTACGACGGGATT
B13: UCAUCGU (DNA:RNA)
RNA: B10 RNA with C25U, A26C, C27A, C28U, U29C, A30G
DNA 1: CAATCTGAATTCCGGTCTCCC
DNA 2: TGGTGGCTACGACGGGATT
B14: AUAAGUU (DNA:RNA)
RNA: B10 RNA with C25A, A26U, C27A, C28A, U29G, A30U
DNA 1: CAATCTGAATTCCGGTCTCCC
DNA 2: TGGTGGCTACGACGGGATT
B15: UGAGCCA (DNA:RNA)
RNA: B1 RNA with G25U, G27A, G29C, C31A
DNA 1: CAATCTGAATTCCGGTCTCCC
DNA 2: TGGTGGCTACGACGGGATT
B16: ACAUCCA (DNA:RNA)
RNA: B1 RNA with G25A, G26C, G27A, G28U, G29C, C31A
DNA 1: CAATCTGAATTCCGGTCTCCC
DNA 2: TGGTGGCTACGACGGGATT
B17: UUUGAUA (DNA:RNA)
RNA: B1 RNA with G25U, G26U, G27U, G29A, C30U, C31A
DNA 1: CAATCTGAATTCCGGTCTCCC
DNA 2: TGGTGGCTACGACGGGATT
B18: CGGACUG (DNA:RNA)
RNA: B1 RNA with G25C, G28A, G29C, C30U, C31G
DNA 1: CAATCTGAATTCCGGTCTCCC
DNA 2: TGGTGGCTACGACGGGATT
B19: CAGACUG (DNA:RNA)
RNA: B10 RNA with C27G, C28A, U29C, A30U, U31G
DNA 1: CAATCTGAATTCCGGTCTCCC
DNA 2: TGGTGGCTACGACGGGATT
B20: AGGACUG (DNA:RNA)
RNA: B1 RNA with G25A, G28A, G29C, C30U, C31G
DNA 1: CAATCTGAATTCCGGTCTCCC
DNA 2: TGGTGGCTACGACGGGATT
B21: GGACUGU (DNA:RNA)
RNA: B10 RNA with C25G, A26G, C27A, A30G
DNA 1: CAATCTGAATTCCGGTCTCCC
DNA 2: TGGTGGCTACGACGGGATT
B22: UGGACUG (DNA:RNA)
RNA: B1 RNA with G25U, G28A, G29C, C30U, C31G
DNA 1: CAATCTGAATTCCGGTCTCCC
DNA 2: TGGTGGCTACGACGGGATT
B23: GGGACUG (DNA:RNA)
RNA: B1 RNA with G28A, G29C, C30U, C31G
DNA 1: CAATCTGAATTCCGGTCTCCC
DNA 2: TGGTGGCTACGACGGGATT
B24: UGUGGAC (DNA:RNA)
RNA: B1 RNA with G25U, G27U, C30A
DNA 1: CAATCTGAATTCCGGTCTCCC
DNA 2: TGGTGGCTACGACGGGATT
B25: GGGACCG (DNA:RNA)
RNA: B1 RNA with G28A, G29C, C31G
DNA 1: CAATCTGAATTCCGGTCTCCC
DNA 2: TGGTGGCTACGACGGGATT
B26: UGGAGAC (DNA:RNA)
RNA: B1 RNA with G25U, G28A, C30A
DNA 1: CAATCTGAATTCCGGTCTCCC
DNA 2: TGGTGGCTACGACGGGATT
B27: CCUGGCU (DNA:RNA)
RNA: B1 RNA with G25C, G26C, G27U, C31U
DNA 1: CAATCTGAATTCCGGTCTCCC
DNA 2: TGGTGGCTACGACGGGATT
B28: AGGUGAU (DNA:RNA)
RNA: B1 RNA with G25A, G28U, C30A, C31U
DNA 1: CAATCTGAATTCCGGTCTCCC
DNA 2: TGGTGGCTACGACGGGATT
B29: UUCGAUU (DNA:RNA)
RNA: B10 RNA with C25U, A26U, C28G, U29A, A30U
DNA 1: CAATCTGAATTCCGGTCTCCC
DNA 2: TGGTGGCTACGACGGGATT
B30: GUUUGCU (DNA:RNA)
RNA: B1 RNA with G26U, G27U, G28U, C31U
DNA 1: CAATCTGAATTCCGGTCTCCC
DNA 2: TGGTGGCTACGACGGGATT
B31: AACGCCU (DNA:RNA)
RNA: B10 RNA with C25A, C28G, U29C, A30C
DNA 1: CAATCTGAATTCCGGTCTCCC
DNA 2: TGGTGGCTACGACGGGATT

target: T1, RBFOX1 RRM; test: EMSA; HiTS-Eq, 1 nM pool, 10 min; buffer printed only for the single-RNA assays: 10 mM Tris pH 7.5, 150 mM NaCl, 3.4 mM EDTA, 0.001% NP-40, 30 C; conditions: tags: His6 N-terminal (pET28a); label: 5' 32P
Summary of the method: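 A pool of RNA with 7 randomized nucleotides, 5′-radiolabelled and with DNA-annealed flanks, was equilibrated at 1 nM for 10 min in 50 µL with purified RbFox RRM, wild type or mutant, across increasing protein concentrations. Free RNA was separated by 8% native PAGE, excised, reverse-transcribed, barcoded by PCR and sequenced. Relative association constants were obtained from read-count changes of each RNA species versus the control reaction and normalised to the cognate motif.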

Row | Binder | binding signal
1 | B1 | 0.0256 KA relative to UGCAUGU
2 | B2 | 0.0377 KA relative to UGCAUGU
3 | B3 | 0.0351 KA relative to UGCAUGU
4 | B4 | 0.0257 KA relative to UGCAUGU
5 | B5 | 0.0153 KA relative to UGCAUGU
6 | B6 | 0.00615 KA relative to UGCAUGU
7 | B7 | 0.0409 KA relative to UGCAUGU
8 | B8 | 0.027 KA relative to UGCAUGU
9 | B9 | 0.0176 KA relative to UGCAUGU
10 | B10 | 0.000316 KA relative to UGCAUGU
11 | B11 | 0.00261 KA relative to UGCAUGU
12 | B12 | 0.0165 KA relative to UGCAUGU
13 | B13 | 0.0124 KA relative to UGCAUGU
14 | B14 | 0.00282 KA relative to UGCAUGU
15 | B15 | 0.00784 KA relative to UGCAUGU
16 | B16 | 0.000399 KA relative to UGCAUGU

Row | Binder | binding signal
17 | B17 | 0.0145 KA relative to UGCAUGU
18 | B18 | 0.0352 KA relative to UGCAUGU
19 | B19 | 0.0132 KA relative to UGCAUGU
20 | B20 | 0.0275 KA relative to UGCAUGU
21 | B21 | 0.0223 KA relative to UGCAUGU
22 | B22 | 0.0448 KA relative to UGCAUGU
23 | B23 | 0.0322 KA relative to UGCAUGU
24 | B24 | 0.00524 KA relative to UGCAUGU
25 | B25 | 0.0273 KA relative to UGCAUGU
26 | B26 | 0.007 KA relative to UGCAUGU
27 | B27 | 0.0127 KA relative to UGCAUGU
28 | B28 | 0.0113 KA relative to UGCAUGU
29 | B29 | 0.00889 KA relative to UGCAUGU
30 | B30 | 0.0286 KA relative to UGCAUGU
31 | B31 | 0.00525 KA relative to UGCAUGU
